Source: PubChem BioAssay (EPA / NIEHS)
Activity calls are given as the source filed them. The calls were made as follows: active = hit-call score of the fitted dose curve at least 0.9, where 1 is the maximum; inactive = score below 0.9.

Assay: ATG_GLI_CIS: Attagene CIS-FACTORIAL HepG2 Assay for human Zinc Finger Protein GLI1 (AID 2282945)
Details: HepG2, Attagene cis-factorial reporter mRNA, GLI element; actives raise or lower the signal
Summary of the method: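 HepG2 cells transiently transfected with cis-promoter multiplexed reporter units report endogenous transcription factor activity. After 24 h chemical exposure, reporter mRNA was quantified by RT-PCR, 6-FAM labelling, HpaI digestion and capillary electrophoresis, with bidirectional fitting against DMSO.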

outcome, inactive:
S=c1[nH]c2ccccc2s1, Cc1cn([C@H]2C=C[C@@H](CO)O2)c(=O)[nH]c1=O, C#CC(O)C(CC)CCCC (centres undefined), CCOCCOCCO, NCCOCCOCCN, Cc1occc(=O)c1O, CCCCC(CC)CO (centres undefined), CCCC[C@H]1CN(CC2CCOCC2)C(=O)OC12CCN(C1(C)CCN(C(=O)c3c(C)ncnc3C)CC1)CC2, C/C=C/C=C/C(=O)O, CCCCC(CC)COC(=O)CCCCCCCC(=O)OCC(CC)CCCC (centres undefined), O=C(O)c1cccnc1, O=C1O[C@H]([C@H](O)CO)C(O)=C1O, Cc1ccc(-c2cc(C(F)(F)F)nn2-c2ccc(S(N)(=O)=O)cc2)cc1, CCCC(=O)O, O=NO, c1ccc2occc2c1, CC(=O)CC(c1ccccc1)c1c(O)c2ccccc2oc1=O (centres undefined), CN(C)C(=O)NC1(c2ccccc2)CCN(CC[C@@]2(c3ccc(F)c(F)c3)CN(C(=O)c3ccccc3)CCO2)CC1, O=C(Oc1ccccc1)c1cccc(C(=O)Oc2ccccc2)c1, Cn1cnc2c1c(=O)[nH]c(=O)n2C, O=C(O)CN(CC(=O)O)CC(=O)O, COc1ccc(C(=O)Nc2nc3ccccc3c(NCc3ccccc3)c2C#N)cc1, C/C=C/c1ccc(OC)cc1, CCCCCCC(C=O)=Cc1ccccc1, CCC(C)N(C)C(=O)c1cc2ccccc2c(-c2ccccc2Cl)n1 (centres undefined), O=C(O)c1[nH]n(-c2ccc(S(=O)(=O)O)cc2)c(=O)c1N=Nc1ccc(S(=O)(=O)O)cc1, Cc1ccc(C(C)(C)C)c(O)c1, O=Cc1ccccc1C=O, COC(=O)CCC(=O)OC
